High-throughput results as filed in PubChem BioAssay.
Sfp inh: inhibitors of Bacillus subtilis Sfp phosphopantetheinyl transferase. AID 1490. 310,000 compounds, 3.5% hits. Potency, µM, for the others: largest response in the series, negative = inhibition, most hits filed as inhibitors. Biochemical Sfp PPTase activity, qHTS;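 further: the enzyme is Sfp with the accession as filed and its product quenches rhodamine fluorescence; 0% = enzyme reaction without inhibitor and -100% = no enzyme wells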
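Fluorescence-quenching assay: 15 nM Sfp-PPTase preincubated 15 min at room temperature with compound, then 5 uM rhodamine-CoA and 12.5 uM BHQ-2-labelled YbbR peptide added. Fluorescence (ex 525/em 598 nm) read at start and after 30 min; difference gives rate.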
RORg inh: blocks mouse ROR gamma transcriptional activity. Potency, µM (titrated, usually from 53.6 µM), inactives show at the highest dose activity change, negative = inhibition, actives largely listed as inhibitors. Drosophila S2 Gal4-RORgamma UAS-luciferase reporter, 20 h. P51450. 310,000 compounds, 5.4% hits; further: nearly all actives have a fitted effect of over 60% in size
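ROR gamma transcriptional activity was tracked as Gal4-UAS luciferase output in stably transfected Drosophila Schneider cells, with compound added 1 hr before 700 uM copper sulfate induction and a 20 hr ambient-temperature incubation.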
ALDH1A1 block: inhibitors of human aldehyde dehydrogenase 1A1; Purified ALDH1A1, NADH fluorescence, propionaldehyde substrate; Potency, µM (titrated, usually from 75.3 µM), inactives show at the top dose activity, negative = inhibition, most hits filed as inhibitors; 220,000 compounds, 7.3% hits; P00352; active means well fitted inhibition curve with a large enough effect, not every such curve was filed as active; inconclusive means small, poorly fitted or top-dose-only effect, or another doubt; inactive means no such curve, though single readings can be large or run the other way;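 further: plate controls were no enzyme wells and a reference inhibitor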
VP16 counter: Gal4-VP16 reporter inhibition counter-screen. AID 2546. 310,000 compounds, 3.5% hits. Potency, µM (series often up to 53.6 µM), for inactives: top-dose activity, negative = inhibition, usual class: inhibitors. Drosophila S2 Gal4-VP16 UAS-luciferase, luminescence, 20 h;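 further: Gal4-VP16 expression switched on by copper sulfate through the metallothionein promoter; nearly all actives have a fitted effect of over 50% in size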
PLK1 PBD block: blocks phosphopeptide binding to human PLK1 polo-box domain. Potency, µM, without a hit: max response, negative = inhibition, hits mostly inhibitors. P53350. Plk1 PBD binding of FITC phosphopeptide, fluorescence polarization. 360,000 compounds, 2.8% hits; further: series mostly up to about 57 µM; nearly all actives have a fitted effect of over 65% in size
Target sequence (P53350 whole entry, looked up, the tested form may be a part): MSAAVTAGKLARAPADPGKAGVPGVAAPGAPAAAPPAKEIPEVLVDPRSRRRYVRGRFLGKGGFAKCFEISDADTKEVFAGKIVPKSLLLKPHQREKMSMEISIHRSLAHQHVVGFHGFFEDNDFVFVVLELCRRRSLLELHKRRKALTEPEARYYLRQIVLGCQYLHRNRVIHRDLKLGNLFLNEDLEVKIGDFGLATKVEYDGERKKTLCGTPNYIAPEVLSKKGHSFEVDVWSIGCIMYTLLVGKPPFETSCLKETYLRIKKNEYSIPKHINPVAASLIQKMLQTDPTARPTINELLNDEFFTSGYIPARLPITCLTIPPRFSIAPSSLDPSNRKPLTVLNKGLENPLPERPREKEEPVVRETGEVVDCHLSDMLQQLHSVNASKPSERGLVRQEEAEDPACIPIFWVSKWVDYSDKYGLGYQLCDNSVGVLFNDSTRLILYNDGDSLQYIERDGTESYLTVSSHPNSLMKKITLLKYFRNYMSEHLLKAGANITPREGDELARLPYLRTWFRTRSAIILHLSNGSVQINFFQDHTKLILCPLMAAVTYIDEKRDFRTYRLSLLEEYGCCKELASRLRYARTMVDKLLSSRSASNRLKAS
Starred values were filed as active, the others as inactive; u = inconclusive; x = no result given; [ ] = another dose, or the depositor's remark. A selection: hits, their analogues and other compounds. The true share with any hit is near 12%. Unless noted, the call rests on the fitted dose curve; in most records, active means well fitted curve in the direction sought with a large enough effect; inconclusive means small, poorly fitted or top-dose-only effect, or another doubt; inactive means no such curve, though single readings can be large; an effect the other way counts as inactive or inconclusive. Unless noted, on the % scale 0 is the no-effect control and ±100 the full control effect; potency means the concentration at half of the fitted maximal effect.

SMILES	Sfp inh	RORg inh	ALDH1A1 block	VP16 counter	PLK1 PBD block
CC(C)(C)c1ccc(/C([O-])=C(/C(=S)NCc2ccco2)[n+]2ccccc2)cc1	50µM*	-13%	10µM*	-20%	x
O=C(OCCN1CCCCC1)c1ccc(Cl)cc1	89µM*	u	10%	-2%	-3%
O=C(CN1CCCCC1)NNc1nc(-c2ccccc2)c2cc(Br)ccc2n1	3%	0.5µM*	11%	1.6µM*	-14%
COc1ccc(Br)cc1C1C2C=CCCC2(C)C(=O)N1Cc1ccccc1 (centres undefined)	-21%	u	x	u	x
CCc1noc(C)c1C(=O)NCCN1C(=O)S/C(=C\c2ccccc2F)C1=O	x	x	x	x	2%
COc1cccc(C(=O)Nc2ccc(C)cc2)c1	4%	u	-8%	u	1%
O=C(C1CC1)N1CCc2cc(Br)cc(S(=O)(=O)NCCN3CCOCC3)c21	-2%	4%	-1%	-4%	-10%
COc1cc(/C=N/NC(=S)NCc2ccco2)cc(OC)c1OC	12%	43%	-3%	u	-13%
Cc1ccc(S(=O)(=O)c2ccc(C)cc2)cc1	-4%	28%	13%	8%	-2%
CCCC(=O)OCCNc1cc(SCc2ccco2)c2nonc2c1[N+](=O)[O-]	11µM*	u	4.5µM*	u	u
Cc1cccc(NC(=S)NCc2ccncc2)c1C	-2%	-14%	-4%	2%	-17%
CN1C=CC=C/C1=C1\SC(=S)N(C2CCCCC2)C1=O	-18%	2%	14µM*	3%	-5%
CC(Cc1n[nH]c(=S)n1N)c1ccccc1 (centres undefined)	56µM*	u	x	-3%	27µM*
COc1ccc(C(=O)COC(=O)C2CCC(=O)N2)cc1 (centres undefined)	19%	-2%	-14%	-16%	-4%
COC(=O)c1ccc(C(NC(=O)OCc2ccccc2)/C(=C/[C@@H](C)C(=O)NCc2cc(F)cc(F)c2)c2cccnc2)cc1 (some centres undefined)	31%	26%	0%	-10%	x
CN(C(=O)COC(=O)c1ccc2c(c1)NC(=O)CS2)C1CCS(=O)(=O)C1 (centres undefined)	-9%	12%	5%	-2%	-18%
O=C1C(=Cc2ccccn2)CCc2ccccc21	x	x	x	x	-1%
O=C(c1cccc(Br)c1)N1CCN(C(=O)c2cccc(Br)c2)CC1	17%	26%	16µM*	-4%	-1%
COc1ccc2c(c1)sc1nc(=O)ccn12	18%	-5%	x	-10%	2%
CCOC(=O)c1ccc(CC(=O)c2ccc(O)cc2O)o1	1%	18%	u	14%	-1%
O=C(NC(=S)Nc1ccccc1O)c1cccnc1	-12%	11µM*	x	u	-28%
Cc1ccc(/C(N)=N/OC(=O)c2ccc(C)cc2Cl)cc1	13%	4.5µM*	-1%	10µM*	-2%
OC[C@@H]1CN(CCN2CCOCC2)C[C@H](n2cnc3c(Nc4ccccc4)ncnc32)O1	x	x	x	x	4%
Cc1ccc2nc(N(CCCN(C)C)C(=O)c3sc4ccccc4c3Cl)sc2c1	45µM*	u	2%	-16%	-11%
COc1ccc2sc(SCCCS(=O)(=O)O)[n+](CCCS(=O)(=O)[O-])c2c1	4.5µM*	23%	0%	-7%	-19%
SMILES	Sfp inh	RORg inh	ALDH1A1 block	VP16 counter	PLK1 PBD block
CC(C)(C)NS(=O)(=O)c1ccc(NS(C)(=O)=O)cc1	16%	-28%	u	0%	-7%
Cc1[nH]c2ccccc2c1/C=N/NC(=O)C1CC1(c1ccccc1)c1ccccc1 (centres undefined)	2%	u	-2%	u	0%
COCCN1C[C@@H](CO)O[C@@H](n2cnc3c(NCc4ccncc4)ncnc32)C1	x	x	x	x	-1%
CSC1=C(C#N)C2(CCCC2)C(C#N)=C(N)N1	0%	-19%	u	12%	x
CCOC(=O)c1cnn(-c2ncnc3sc4c(c23)CCC4)c1N	15%	-2%	3%	2%	-3%
COc1ccc(CCNC(=O)CSCc2ccc([N+](=O)[O-])cc2)cc1	12%	-2%	-5%	13%	0%
CN1CCN(c2nc3c(c(=O)[nH]c(=O)n3C)n2CCCSc2nnnn2-c2ccccc2)CC1	12%	2%	22µM*	-1%	-10%
Cc1cccc(C(=O)NC(C(=O)Nc2ccc(S(=O)(=O)Nc3nccs3)cc2)C(C)C)c1 (centres undefined)	x	x	x	x	-1%
COc1ccc(/C=C2\SC(=S)N(CCC(=O)N3CCCCC3)C2=O)cc1	20%	-9%	x	1%	-27%
CN(C)C(=O)CCc1nc2sc3c(c2c(=O)[nH]1)CCCC3	14%	10%	-6%	7%	0%
COCCCN1C(=O)C(CC(=O)NCC2CCCCC2)CC(C(=O)N2CCOCC2)=C1C (centres undefined)	x	x	x	x	-10%
C=C(C)CNC(=S)N/N=C/c1c(F)cccc1F	2%	1.8µM*	u	6.3µM*	2%
CCOC(=O)CNC(=S)n1cnc(N)n1	18µM*	7.9µM*	32µM*	-15%	-23%
COc1ccccc1NS(=O)(=O)c1cccc(NC(=S)NCCN2CCOCC2)c1	20%	-2%	15%	-6%	24µM*
NNC(=O)/C(=N/Nc1ccccc1)S(=O)(=O)c1ccc(Cl)cc1	4%	u	13µM*	u	-4%
CO/N=C/C1CCN(c2ncc(C(F)(F)F)cc2Cl)C1=O (centres undefined)	16%	16%	32µM*	5%	-2%
CN(Cc1ccccc1)c1nc(-c2cccc([N+](=O)[O-])c2)nc2ccccc12	6%	10%	u	4%	27µM*
COCCNC(=S)NC(=O)c1ccc(C(C)(C)C)cc1	-6%	2µM*	u	11µM*	-2%
COc1ccc(Cn2cc(CN3CC(N(C)C)CS3(=O)=O)nn2)cc1 (centres undefined)	x	x	x	x	-10%
O=C(C1CCC(CNS(=O)(=O)c2cccs2)CC1)N1CCCCC1 (centres undefined)	16%	-8%	u	4%	-3%
O=C(COC(=O)[C@H](Cc1c[nH]c2ccccc12)NC(=O)c1ccc(Cl)cc1)Nc1ccc2c(c1)OCO2	26%	3%	u	-17%	2%
Cc1cc(S(=O)(=O)Nc2cccc([N+](=O)[O-])c2)c(C)s1	16%	-2%	x	-7%	-5%
CS(=O)(=O)Nc1ccc(C2=NN(S(=O)(=O)c3ccc(F)cc3)C(c3ccco3)C2)cc1 (centres undefined)	50µM*	u	u	u	-6%
Cc1cc(C)cc(N2C(=O)CN(Cc3ccccc3)C2=S)c1	1%	-18%	x	5%	24µM*
O=C(CSc1nnc(-c2c[nH]c3ccccc23)o1)NCC1CCCO1 (centres undefined)	x	x	x	x	-3%
